Results with a measured potency or affinity are listed apart. Active and inactive are the calls of the source.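 Rule for the calls: active = signal-lowering compounds whose fitted half-maximal concentration is at or below twice the top tested dose in every run; inconclusive = runs disagree, flat 30 to 70% inhibition, or poor curve fit; inactive = the rest.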
target: Protein S100-A4 (Homo sapiens) (UniProt P26447); test: S100A4-myosin IIA binding inhibitor potency, dose response, biochemical, fluorescence polarization, cherry-picked hits (AID 687001); details: FP, S100A4/TAMRA-myosin IIA peptide binding; series mostly up to 11 µM;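 note: 0% = DMSO neutral control wells and -100% = TFP positive control wells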
Sequence (P26447 whole entry, looked up): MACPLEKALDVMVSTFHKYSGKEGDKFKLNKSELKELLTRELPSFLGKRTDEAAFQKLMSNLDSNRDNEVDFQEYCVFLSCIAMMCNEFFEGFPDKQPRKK

| Compound | outcome | activity change, negative = inhibition |
| --- | --- | --- |
| Cc1ccc(C(=O)N2CCN(c3ccc([N+](=O)[O-])c(N4CCOCC4)c3)CC2)cc1 | inactive |  |
| COCCOC(=O)c1nccnc1C(=O)Nc1ccc(S(=O)(=O)N2CCOCC2)cc1 | inactive |  |
| O=C(Nc1ccccc1)N1CCCCN2[C@H](CO)[C@H](c3ccc(C#Cc4ccccn4)cc3)[C@H]2C1 | inactive |  |
| CCNC(=O)NC(=O)CSc1cccc(C(F)(F)F)c1 | inactive |  |
| COc1ccc(CN2C[C@H](O)COC[C@@H]3O[C@@H](CC(=O)N(C)C)CC[C@H]32)cc1 | inactive |  |
| C[C@H]1CCCCO[C@H](CN(C)C(=O)c2ccccc2)[C@@H](C)CN([C@@H](C)CO)C(=O)c2cc(NC(=O)NC3CCCCC3)ccc2O1 | inactive |  |
| Cc1csc(=O)n1CC(=O)OCc1nnc(-c2ccc(Cl)cc2)o1 | inactive |  |
| C(=Cc1nc2ccccc2o1)c1ccc2c(c1)OCO2 | inactive |  |
| COc1ccc(N2CC(C(=O)Nc3ccccc3N3CCCC3)CC2=O)c(OC)c1 (centres undefined) | inactive |  |
| Cn1c(=O)c2sccc2n2c(CCCC(=O)N3CCN(c4ccccn4)CC3)nnc12 | inactive |  |
| CCCC(=O)Nc1ccc2c(c1)C(=O)N(C)C[C@H](OC)[C@H](C)CN(Cc1ccccc1)[C@H](C)CO2 | inactive |  |
| O=S(=O)(NCCN1CCOCC1)c1ccc(-c2ccc(S(=O)(=O)NCCN3CCOCC3)cc2)cc1 | inactive |  |
| Cc1ccccc1OCC(=O)Nc1ccc(S(=O)(=O)N2CCCC2)cc1 | inactive |  |
| Cc1ccc(N(C)S(=O)(=O)c2cccc(C(=O)NCCCN3CCCC3=O)c2)cc1 | inactive |  |
| O=S(=O)(c1ccc2c(c1)CCCN2)N1CCCC2CCCCC21 (centres undefined) | inactive |  |
| Nc1cc(-c2ccncc2)c[nH]c1=O | inactive |  |
| COC(=O)[C@@H]1[C@@H](CO)[C@@H]2Cn3c(ccc(-c4ccccc4)c3=O)[C@@H]2N1C(=O)CC1CC1 | inactive |  |
| CC=Cc1ccc2n(c1=O)C[C@H]1[C@H](CO)[C@@H](C(=O)NCC3CC3)[C@@H]2N1Cc1cccnc1 (mixture of isomers) | inactive |  |
| CCNC(=O)[C@H]1[C@H](CO)[C@H]2Cn3c(ccc(-c4ccc(F)cc4)c3=O)[C@@H]1N2C | inactive |  |
| Cc1cc(=O)oc2c(C)c(OCC(=O)N3CCN(C(=O)C4COc5ccccc5O4)CC3)ccc12 (centres undefined) | inactive |  |

| Compound | outcome | activity change, negative = inhibition |
| --- | --- | --- |
| COC(=O)C[C@@H]1CC[C@H]2[C@H](COc3ccc(NS(=O)(=O)c4ccc(C)cc4)cc3C(=O)N2C)O1 | inactive |  |
| CC(OC(=O)C1CC(=O)N(Cc2ccco2)C1)C(=O)Nc1ccc(F)cc1Cl (centres undefined) | inactive |  |
| Cn1cnc(CCNC(=O)C[C@@H]2CC[C@H]3[C@@H](COC[C@@H](O)CN3C(=O)C3CC3)O2)c1 | inactive |  |
| CCc1nn2c(=O)cc(COc3ccc(NC(=O)c4ccco4)cc3)nc2s1 | inactive |  |
| C[C@@H]1CN([C@@H](C)CO)C(=O)c2cccc(NS(=O)(=O)c3ccc(F)cc3)c2O[C@H]1CN(C)C(=O)NC1CCCCC1 | inactive |  |
| COc1ccc(Cl)cc1S(=O)(=O)n1ccnc1 | inactive |  |
| Cc1ccc(N(C)S(=O)(=O)c2ccc3[nH]cc(C(=O)NCCCN4CCOCC4)c(=O)c3c2)cc1C | inactive |  |
| COc1ccccc1NC(=O)N[C@H]1C=C[C@H](CC(=O)N2CCC(Cc3ccccc3)CC2)O[C@@H]1CO | inactive |  |
| O=C(c1cccc(F)c1)N1CC[C@H]2[C@H](CO)Nc3ccc(-c4ccc(F)cc4)cc3[C@H]21 | inactive |  |
| Cc1cc(=O)oc2c3c(cc(OCC(=O)NCC(=O)N[C@H](C(=O)O)C(C)C)c12)OC(C)(C)CC3 | inactive |  |
| CN(C)c1ccc(/C=C(\C#N)C(=O)OCC(=O)N(C)C2CCS(=O)(=O)C2)cc1 (centres undefined) |  | 128% [at 2.6 µM] (inactive) |
| COC(=O)c1ccc(NC(=O)C2CCCN2C(=O)Nc2cccc(C(C)=O)c2)cc1 (centres undefined) | inactive |  |
| C[C@@H]1CCCCO[C@@H](CN(C)C(=O)Cc2ccccc2)[C@H](C)CN([C@@H](C)CO)C(=O)c2cc(NC(=O)Cc3ccccc3)ccc2O1 | inactive |  |
| CC(OCCN(C)C)C(=O)C12CC3CC(CC(C3)C1)C2 (centres undefined) | inactive |  |
| COc1cccc(NC(=O)N[C@@H]2C=C[C@@H](CC(=O)NCc3ccncn3)O[C@@H]2CO)c1 | inactive |  |
| Nn1c(SCc2ccccc2F)nnc1-c1cccnc1 | inactive |  |
| COc1ccc(-c2ccc3c(c2)O[C@H](CN(C)Cc2cccnc2)[C@@H](C)CN([C@H](C)CO)S3(=O)=O)cc1 | inactive |  |
| C[C@@H]1CN([C@@H](C)CO)C(=O)CCCn2nncc2CO[C@@H]1CN(C)S(=O)(=O)c1ccccc1 | inactive |  |
| CO[C@H]1CN(C)C(=O)c2ccc(NC(=O)NC(C)C)cc2OC[C@@H](C)N(C(=O)NC(C)C)C[C@H]1C | inactive |  |

— PubChem BioAssay AID687001 (Broad Institute, 2013)
